In PubChem BioAssay (Tox21):
“And” between values parts separate entries of the source, which are not always exact repeats. Equal values may be shown once. Records with an inconclusive call do not appear. Entries that show only a call come without a potency. Some compounds were tested as several samples or in several runs, with calls that do not always agree. The source made the active and inactive calls. Calls follow the shape of the dose curve; as a rule, active = well fitted inhibition curve with a large enough effect in the repeat runs; inconclusive = weak or mixed curves; inactive = no such curve, though single readings can be large or run the other way.

target: Cytochrome P450 2D6 (Homo sapiens) (UniProt P10635); test: Cytochrome P450 Family 2 Subfamily D Member 6 (CYP2D6) small molecule antagonists: luciferase reporter qHTS assay (AID 1671196); conditions: P450-Glo CYP2D6 enzyme assay, luciferin luminescence, 1 h; series mostly up to 115 µM; also: nearly all actives have a fitted effect of over 50% in size
Sequence (P10635 whole entry, looked up): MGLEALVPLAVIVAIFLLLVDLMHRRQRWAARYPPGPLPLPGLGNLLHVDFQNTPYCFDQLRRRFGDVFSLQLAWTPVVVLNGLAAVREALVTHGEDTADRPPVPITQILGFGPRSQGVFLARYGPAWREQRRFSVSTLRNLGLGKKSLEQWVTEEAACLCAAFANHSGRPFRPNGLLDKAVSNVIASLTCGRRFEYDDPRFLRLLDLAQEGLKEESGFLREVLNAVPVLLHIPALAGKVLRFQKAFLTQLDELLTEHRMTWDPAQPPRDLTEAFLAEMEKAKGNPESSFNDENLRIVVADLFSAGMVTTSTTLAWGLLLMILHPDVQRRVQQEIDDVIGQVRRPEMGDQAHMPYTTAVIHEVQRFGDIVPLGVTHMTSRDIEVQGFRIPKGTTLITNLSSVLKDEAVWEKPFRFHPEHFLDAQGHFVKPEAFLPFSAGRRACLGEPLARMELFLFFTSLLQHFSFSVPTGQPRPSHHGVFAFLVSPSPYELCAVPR
From the text: U.S. Tox21 Program National Center for Advancing Translational Sciences [NCATS] U.S. Environmental Protection Agency [EPA] National Institutes of Environmental Health Sciences [NIEHS] National Toxicology Program [NTP] U.S. Food and Drug Administration [FDA] Tox21 Assay Overview: Cytochrome P450 (CYP) enzymes are membrane-bound hemeproteins that play a key role in metabolism of drugs and xenobiotics. Evaluation of the effect of chemicals on CYP isozymes is useful to minimize the adverse drug reactions and toxicities in drug development process. Tox21 chemicals were tested for their effect on CYP enzyme activities by using P450-Glo (TM) screening systems (Promega Corporation, Madison, WI). These systems provide a luminescent method containing proluciferin substrates and are converted to luciferin products by CYP isozymes. The luciferin products formed are detected with a luciferin detection reagent, and the amount of light produced is proportional to CYP activity. P450-Glo (TM) CYP2D6 screening system (Catalog. No. V9890) was used to detect the compounds that interfere in CYP2D6 activity.
Tox21 Assay Protocol Summary: Two ul of enzyme-substrate mix was dispensed into medium binding white/solid 1536-well plates (Greiner Bio-One North America Inc., Monroe, NC) using a BioRaptr Flying Reagent Dispenser (FRD, Beckman Coulter, Brea, CA). […] The assay plates were incubated at room temperature for 10 min. Then 2 ul of NADPH regeneration solution was added to each well of the assay plates using an FRD and incubated at room temperature for 1 h. The reaction was stopped by adding 4 ul of detection reagent using an FRD and after 20 min incubation at room temperature the luminescence signal was measured using a ViewLux plate reader (Perkin Elmer, Shelton, CT). Data were expressed as relative luminescence units.
Potency is read from the fitted curve at half-maximal effect.

| SMILES | Potency |
| --- | --- |
| CC(C)CCCCCCCOC(=O)CCCCC(=O)OCCCCCCCC(C)C | inactive |
| CC(CCO)CC(C)(C)C (stereo not given) | inactive |
| O=C(O)/C=C/C(=O)O | 37.6 µM (active) and inactive |
| NC(=S)NNC(N)=S | inactive |
| CC(=O)OCCOC(C)=O | inactive |
| CC(C)OP(=O)(CP(=O)(OC(C)C)OC(C)C)OC(C)C | inactive |
| CN(C)c1ccc(Cc2ccc(N(C)C)cc2)cc1 | 40.1 µM (active) |
| Clc1ccccn1 | inactive |
| CCO[Si](CCC#N)(OCC)OCC | inactive |
| CCCOC(=O)c1ccccc1 | inactive |
| CCOCC(=O)O | 32.4 µM (active) and 31.7 µM (active) |
| C=CCc1ccc(OC)c(OC)c1 | inactive |
| NCCNCCN | 63.5 µM (active) |
| N[C@H](Cc1c[nH]c2ccccc12)C(=O)O | inactive |
| Nc1nc(N)nc(-c2ccccc2)n1 | inactive |
| O=[N+]([O-])c1ccc2nc[nH]c2c1 | inactive |
| CC1(C)OC[C@@H]2O[C@@]3(C(=O)O)OC(C)(C)O[C@H]3[C@@H]2O1 | inactive |
| COC(=O)CCCC(=O)OC | inactive |
| CC1(C)CC(N)CC(C)(CN)C1 (stereo not given) | 36.1 µM (active) and inactive |
| CCOC(=O)c1ccc(N)cc1 | inactive |

| SMILES | Potency |
| --- | --- |
| CCCCCCCC=O | inactive |
| CN(C)CCOC(=O)COc1ccc(Cl)cc1 | 35.5 µM (active) and 30.9 µM (active) |
| CCCCC(C=O)CC (stereo not given) | inactive |
| CSc1ccc(Cl)cc1 | inactive |
| C=C(C)C(=O)OCC(C)C | inactive |
| CN/C(=C\[N+](=O)[O-])NCCSCc1csc(CN(C)C)n1 | 35.6 µM (active) and inactive |
| COc1ccc(CCC(C)=O)cc1 | inactive |
| CC(=O)CC(C)(C)O | inactive |
| CC(=O)OCc1ccccc1 | inactive |
| O=c1[nH]cnc2[nH]ncc12 | inactive |
| CC(C)(C#N)c1cc(Cn2cncn2)cc(C(C)(C)C#N)c1 | inactive |
| CCCCCC(=O)O | inactive |
| CC(C)(Oc1ccc(CCNC(=O)c2ccc(Cl)cc2)cc1)C(=O)O | inactive |
| CN(C)c1ccc(O)c2c1C[C@H]1C[C@H]3[C@H](N(C)C)C(=O)C(C(N)=O)=C(O)[C@@]3(O)C(=O)C1=C2O | inactive |
| C=C(C)[C@H]1CC=C(C)C(=O)C1 | 18.2 µM (active) and inactive |
| CCOCCOCCOCCO | inactive |
| CC(C)(C)c1cc(Cc2cc(C(C)(C)C)c(O)c(C(C)(C)C)c2)cc(C(C)(C)C)c1O | inactive |
| CCNc1ccccc1 | inactive |
| CCNc1cccc(C)c1 | inactive |
| CCCCCCCCCCCCCCCCO | inactive |
